Experimental findings from the supplement of paper PMC11219838 are described below.

In the test the test system is Ditylenchus dipsaci. Nature of the test: proportion of mobile D. dipsaci (mixed stage) relative to DMSO control (fraction of DMSO control); higher = more viable, less nematicidal, active = 0.86 or less; extreme values may be limits of the assay. As to conditions: 60 µM; 5 days; temperature: 20 °C. The essentials:
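Ditylenchus dipsaci nematodes were cultured on pea plants in Gamborg B-5 agar, then extracted into water through a filter funnel, and roughly 20 worms in distilled water were placed in each well of a 96-well plate. Compound was pinned in to a final concentration of 60 µM (0.6% v/v DMSO), and the sealed plates were shaken at 200 rpm for 5 days at 20 °C. Mobile worms were counted under the microscope after 2 µL of 1 M NaOH was added. Mobility is given relative to DMSO controls as the mean of two biological replicates.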
Turning to `Cc1ccccc1CSc1nnc(-c2ccncc2)o1`, the “proportion of mobile D. dipsaci” value was 1 (inactive). With `Clc1ccc(-c2noc(COc3ccccc3Cl)n2)cc1`, the “proportion of mobile D. dipsaci” value was 1 (inactive). The result for `COc1cccc(-c2noc(COc3ccc(Cl)cc3)n2)c1` reads 1 (inactive).

For the molecule `Cc1ccc(-c2noc(-c3ccc(C)cc3Cl)n2)cc1`, the “proportion of mobile D. dipsaci” value was 1 (inactive). For the molecule `Cc1ccc(OCc2nc(-c3ccc(Cl)cc3)no2)c(C)c1`, the “proportion of mobile D. dipsaci” value is 1 (inactive).
